According to PubChem BioAssay (Tox21):
Inconclusive results are not listed. Entries that show only a call come without a potency. Active and inactive are the calls of the source. The call rests on the fitted dose curve.

What follows are molecules tested against Retinoic acid receptor RXR-alpha (Homo sapiens) (UniProt P19793) (assay: qHTS assay to identify small molecule agonists of the RXR signaling pathway (AID 1159527; further: nearly all actives have a fitted effect of over 35% in size)). Details: HEK293T RXRa-UAS-bla, beta-lactamase ratio, 16 h; series mostly up to 76.8 µM.
Sequence of Retinoic acid receptor RXR-alpha (Homo sapiens) (P19793 whole entry, looked up): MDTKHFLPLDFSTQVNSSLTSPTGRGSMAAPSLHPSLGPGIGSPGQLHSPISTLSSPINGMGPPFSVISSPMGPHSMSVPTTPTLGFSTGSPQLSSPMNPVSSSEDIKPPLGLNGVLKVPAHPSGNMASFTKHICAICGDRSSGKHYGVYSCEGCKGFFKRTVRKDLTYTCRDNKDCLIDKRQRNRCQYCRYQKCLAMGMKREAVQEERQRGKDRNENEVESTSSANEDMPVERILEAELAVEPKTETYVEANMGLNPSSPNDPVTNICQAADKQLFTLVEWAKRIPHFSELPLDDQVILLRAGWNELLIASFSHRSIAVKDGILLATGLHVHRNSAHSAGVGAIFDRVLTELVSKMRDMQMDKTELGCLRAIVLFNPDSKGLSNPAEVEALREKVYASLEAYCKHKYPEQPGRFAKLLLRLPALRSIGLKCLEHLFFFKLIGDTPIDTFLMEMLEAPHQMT
Text: U.S. Tox21 Program National Center for Advancing Translational Sciences [NCATS] NIH Chemical Genomics Center [NCGC] U.S. Environmental Protection Agency [EPA] National Institutes of Environmental Health Sciences [NIEHS] National Toxicology Program [NTP] U.S. Food and Drug Administration [FDA] Tox21 Assay Overview: The Retinoid X receptor (RXR), a nuclear hormone receptor expressed in liver, spleen, placenta, epidermis, central nervous system. These receptors are able to form homo and heterodimers with other nuclear receptors and due to this heterodimerizing ability, RXR functions as master regulators producing diverse physiological effects. Three subtypes of RXR exist; alpha, beta and gamma. Retinoid X receptor alpha (RXR-alpha) has potential roles in metabolic signaling pathways, skin alopecia, dermal cysts, cardiac development, insulin sensitization etc. Therefore screening environmental chemicals on RXR-alpha signaling can be used for the studies focused on such therapeutic applications. For quantification of RXR-alpha ligands signaling, GeneBLAzer RXR alpha-UAS-bla HEK 293T (Life Technologies, Carlsbad, CA) cells containing a beta-lactamase reporter-gene under control of Retinoid X receptor-alpha response element were used to screen Tox21 10K library.
Tox21 Assay Protocol Summary: RXR-alpha HEK 293T cells were dispensed at 2,000 cells/6 uL of assay medium containing 2% charcoal-stripped FBS using a Multidrop Combi (ThermoFisher Scientific, Waltham, MA) dispenser. The assay was performed in black wall/clear-bottom 1536-well plates (Greiner Bio-One North America Inc. Monroe, NC). 9-cis retinoic acid was used as a positive control in the agonist mode screen. After the assay plates were incubated at 37 C and 5% CO2 for 5 hr, 23 nL of compounds dissolved in DMSO, positive controls or DMSO only were transferred to the assay plate by a Pintool station (Kalypsys, San Diego, CA). The assay plates were incubated at 37 C and 5% CO2 for 16 hr. One uL of LiveBLAzer B/G FRET substrate (Life Technologies) was added using a Flying Reagent Dispenser (Aurora Discovery, San Diego, CA) and the plates were incubated at room temperature for 2 hr. Fluorescence intensity (405 nm excitation, 460/530 nm emission) was measured using an Envision plate reader (PerkinElmer, Shelton, CT).

Compound	Potency
O=[N+]([O-])C(CO)(CO)CO	inactive
COCC(=O)O	inactive
CCCCNC(N)=O	inactive
Cc1ccc(N)c(S(=O)(=O)O)c1	inactive
C=C(C)C(=O)OCCCCCC	inactive
CCOC(=O)[C@H](CCc1ccccc1)N[C@@H](C)C(=O)N1Cc2ccccc2C[C@H]1C(=O)O	inactive
O=Nc1ccc(O)cc1	inactive
O=C(Oc1ccccc1)c1ccc(O)cc1	inactive
CCc1ccc(O)cc1	inactive
CC1(C)O[C@@H]2C[C@H]3[C@@H]4C[C@H](F)C5=CC(=O)CC[C@]5(C)[C@H]4[C@@H](O)C[C@]3(C)[C@]2(C(=O)CO)O1	inactive
O=C1O[C@H](CO)[C@@H](O)[C@H](O)[C@H]1O	inactive
COC(=O)c1ccc(C(=O)OC)cc1	inactive
CC(C)(N=C=O)c1cccc(C(C)(C)N=C=O)c1	inactive
Nc1cc(-c2ccncc2)c[nH]c1=O	inactive
Cc1cc(=O)[nH]c(C(C)C)n1	inactive
C[C@@H](O)[C@H]1C(=O)N2C(C(=O)O)=C(S[C@@H]3CN[C@H](C(=O)N(C)C)C3)[C@H](C)[C@H]12	inactive
CN(C)c1cccc(O)c1	inactive
O=C(O)c1ccc([N+](=O)[O-])cc1	inactive
NCCc1ccc(O)c(O)c1	inactive
Oc1ccc(OCc2ccccc2)cc1	inactive

Compound	Potency
CCC(=O)O	inactive
OC[C@@H](O)[C@H](O)[C@H](O)[C@@H](O)CO	inactive
CC1=CC[C@H]2C[C@@H]1C2(C)C	inactive
OC1CCCC1	inactive
OC[C@@H](O)[C@@H](O)[C@H](O)[C@@H](O)CO	inactive
CCCCOCCO	inactive
CCC(C)C=O (stereo not given)	inactive
CC(=O)Nc1ccc(C(=O)O)cc1	inactive
C/C=C(C)/C=C/C=C(C)C	inactive
CC(C)NCC(O)COc1cccc2ccccc12 (stereo not given)	inactive
CCCCCCCCCCCCOCC1CO1 (stereo not given)	inactive
CS(=O)(=O)Nc1ccc([N+](=O)[O-])cc1Oc1ccccc1	inactive
CCCCCCC(C)(C)S	inactive
CC(C)(CO)COC(=O)C(C)(C)CO	inactive
CCCCC(CC)COC(C)=O (stereo not given)	inactive
Oc1ccc2ccccc2c1N=Nc1ccccc1	inactive
C=C1C2CCC(C2)C1(C)C (stereo not given)	inactive
O=c1c(-c2ccc(O)cc2)coc2cc(O)ccc12	inactive
CCCCC(CC)COC(=O)/C=C\C(=O)OCC(CC)CCCC (stereo not given)	inactive
CC(C)Cc1ccccc1	inactive
